Assay outcomes from PubChem.
CYP2C9 act – increases human cytochrome P450 2C9 activity. P11712. recombinant CYP2C9, luciferin-H conversion, luminescence; stronger effect = higher value; factor 1 = untreated enzyme, 0 = blocked. activation factor at 5 µM. 96,000 compounds, 1.4% hits. AID 1024;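 active means activation factor of 2 or more for CYP2C9 at a 5 µM dose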;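 further: 0 = sulfaphenazole-blocked wells and 1 = vehicle-only wells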
Target sequence (P11712 whole entry, looked up): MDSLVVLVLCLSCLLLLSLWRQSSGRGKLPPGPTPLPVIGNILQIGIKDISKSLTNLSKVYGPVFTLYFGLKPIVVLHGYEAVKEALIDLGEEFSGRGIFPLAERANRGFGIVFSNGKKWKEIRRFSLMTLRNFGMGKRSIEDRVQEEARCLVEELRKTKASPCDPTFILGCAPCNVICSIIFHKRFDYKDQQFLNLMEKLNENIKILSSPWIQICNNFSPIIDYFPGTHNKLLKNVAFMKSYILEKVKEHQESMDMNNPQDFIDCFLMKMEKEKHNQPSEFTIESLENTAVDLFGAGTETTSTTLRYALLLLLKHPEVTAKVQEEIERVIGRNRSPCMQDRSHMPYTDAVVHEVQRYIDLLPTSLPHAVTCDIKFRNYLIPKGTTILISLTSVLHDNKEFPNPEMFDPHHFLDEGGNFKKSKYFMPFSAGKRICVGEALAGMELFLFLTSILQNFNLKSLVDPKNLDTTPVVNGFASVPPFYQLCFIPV
PostGolgi yeast – growth inhibition of a yeast mutant, post-Golgi transport screen. post-Golgi transport phenotypic cell assay. inhibition, % at 10 µM. 98,000 compounds, 0.9% hits;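 further: yeast cells grown in 1536-well plates; yeast grown about 18 h at 30C before absorbance read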
PostGolgi ctrl – inhibits growth of the yeast control strain; efflux-deficient yeast background strain, growth absorbance A615, 16 h; inhibition, % at 10 µM; 98,000 compounds, 5% hits; AID 738
CYP2C9 inhib – inhibitors of human CYP2C9; inhibition, % at 5 µM; AID 777; CYP2C9 Supersomes, luciferin-H conversion, luminescence; 96,000 compounds, 20% hits;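 active means blocking of liver enzyme CYP2C9 beyond about 50% at 5 µM, limit read from the data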
CYP2C19 inhib – human CYP2C19 inhibition; P33261; CYP2C19 Supersomes, luciferin-H EGE luminescence, 30 min; inhibition, % at 5 µM; 96,000 compounds, 21% hits;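 active means CYP2C19 inhibition above a set limit at 5 µM in the primary screen, cut at about 50% in these data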;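 further: plate controls were negative control wells for no effect and 2.5 mM tranylcypromine positive control for full effect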
CYP2C19 activ – activators of human cytochrome P450 2C19; activation factor at 5 µM; 96,000 tested, under 10 active; P33261; recombinant CYP2C19, luciferin-H EGE luminescence; stronger effect = higher value; 0 = fully inhibited enzyme, 1 = untreated enzyme;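 active means activation factor of at least 2 at 5 µM in the primary screen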;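 further: 0 = wells with 2.5 mM tranylcypromine and 1 = vehicle-only wells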
* = called active by the depositor; nt = no result given. The list is not random: actives were taken first. Their share in the collection is about 32%. Unless noted, no stated cut-off is given here; in the data, active means inhibition above about 30%; inactive means the rest.

SMILES | CYP2C9 act | PostGolgi yeast | PostGolgi ctrl | CYP2C9 inhib | CYP2C19 inhib | CYP2C19 activ
CC(C)N(Cc1nc(-c2ccccc2)no1)C(=O)CN1C(=O)c2ccccc2C1=O | nt | -1 | 5 | nt | nt | nt
O=S(=O)(/N=C(/Nc1ccccc1F)c1ccccc1)c1ccccc1 | 0.6 | 4 | -1 | 41 | 63* | 0.4
COC(=O)c1cccc(S(=O)(=O)N2CCC(C)CC2)c1 | 1.2 | 1 | 3 | -16 | 55* | 0.5
Cc1cc(C(=O)N2CC(C)CC(C)C2)n(-c2ccccc2)n1 (configuration not stated) | 0.6 | -1 | 32* | 40 | 34 | 0.7
CC1CCC(C(=O)NC(C(=O)N2CCN(c3ccccn3)CC2)C(C)C)CC1 (configuration not stated) | 1 | -7 | 16 | 2 | 3 | 1
CCOCC(=O)Nc1nc2ccc(OC)cc2s1 | 0.6 | -5 | -13 | 45 | 40 | 0.6
COCCCNC(NC(=O)c1ccc(Cl)cc1)C(Cl)(Cl)Cl (configuration not stated) | 0.7 | 3 | 11 | 25 | 43 | 0.6
Cc1cccc2cc(CN(Cc3ccco3)C(=O)NC3CCCCC3)c(=O)[nH]c12 | 0.3 | -3 | 41* | 74* | 70* | 0.3
CCOc1cc(C(=O)NCCN2CCOCC2)cc(OCC)c1OCC | nt | 0 | -15 | nt | nt | nt
Cc1ccc(CNC(=O)C2CCCN(S(=O)(=O)c3cnc[nH]3)C2)cc1 (configuration not stated) | 0.3 | 0 | -4 | 67* | 96* | 0
O=C(Cn1cc2c(n1)CCCC2)NCCc1ccccc1 | nt | 1 | 8 | nt | nt | nt
COc1ccc(OC)c(NC(=O)CS(=O)(=O)c2ccccc2)c1 | 4.3* | 1 | 6 | -325 | 69* | 0.3
CN(C)c1ccnc(N(Cc2ccccc2)Cc2ccccc2)c1C#N | 0.1 | -9 | 20 | 95* | 96* | 0
CC(C)C1O/C(=N/C(=O)Nc2ccc(Cl)c(Cl)c2)NC1=O (configuration not stated) | 0.9 | 98* | 92* | 7 | 7 | 0.9
CCOC(=O)C1CCN(C(=O)C2CCN(S(=O)(=O)c3cccc4cccnc34)CC2)CC1 | 2.3* | 4 | 32* | -129 | 6 | 0.9
CCOC(=O)C1C(=O)CC(C)(O)C(C(=O)OCC)C1c1cccc(OC(F)(F)C(F)F)c1 (configuration not stated) | 0.1 | -12 | -2 | 90* | 86* | 0.1
Cc1ccc(C)c(NC(=O)CSc2nnc(-c3ccccc3)n2N)c1 | 0.7 | 18 | -5 | 35 | 63* | 0.4
CCN1CCCC1CN=Cc1c(O)n(-c2ccccc2)c(=O)c2ccccc12 (configuration not stated) | 1 | 1 | 5 | 3 | 2 | 1
Cc1nc2sccn2c1P(c1c(C)nc2sccn12)c1c(C)nc2sccn12 | 0.4 | nt | nt | 63* | 72* | 0.3
O=C(O)c1ccc(COc2cccc(CO)c2)cc1 | 0.7 | -17 | -2 | 31 | 86* | 0.1
O=C(c1ccc(Cl)cc1)N1CCC(O)(CSc2ccc(Cl)cc2)CC1 | 0.7 | -4 | 45* | 28 | 23 | 0.8
CCOC(=O)C1C(=O)CC(C)(O)C(C(=O)OCC)C1c1ccc(OCC)cc1 (configuration not stated) | 0.9 | 1 | 10 | 7 | 1 | 1
O=C1CNC(=O)N1CC(=O)N1CCCc2ccccc21 | 1.1 | -24 | -6 | -8 | -2 | 1
Cc1cc2c(=O)n(Cc3ccco3)c(SCC(=O)NCc3ccco3)nc2s1 | 0.8 | 4 | 3 | 17 | 1 | 1
CCn1c(SC(C)C(=O)NC2CCCc3ccccc32)nnc1-c1cccs1 (configuration not stated) | 0.1 | -4 | -9 | 86* | 89* | 0.1
SMILES | CYP2C9 act | PostGolgi yeast | PostGolgi ctrl | CYP2C9 inhib | CYP2C19 inhib | CYP2C19 activ
CCOC(=O)c1c(CN2CCOCC2)n(-c2ccccc2)c2cc(Br)c(OC)cc12 | 0.2 | -1 | 54* | 78* | 52* | 0.5
CCCOC(=O)c1ccc(NC(=O)COC)cc1 | 0.7 | -1 | 8 | 28 | 9 | 0.9
CCS(=O)(=O)c1nnnn1-c1ccccc1S(C)(=O)=O | 1.1 | 9 | 20 | -8 | 11 | 0.9
Cc1cccc(OCCCSc2nc3ccccc3[nH]2)c1 | 1 | 2 | 34* | 2 | 77* | 0.2
O=C(NC1CCCCC1)N1CCC(c2nc3ccc(Cl)cc3[nH]2)CC1 | 0.6 | -6 | 11 | 44 | 29 | 0.7
CCCn1c(SCC(N)=O)nc2c(c1=O)C1(CCCC1)Cc1ccccc1-2 | 1 | 3 | 44* | 5 | -3 | 1
O=C1CSC(=O)N1CC(O)COc1ccc(Cl)cc1 (configuration not stated) | 0.8 | -4 | 10 | 23 | 54* | 0.5
COc1cc(C2NC(=O)NC(C)=C2C(=O)OCc2ccccc2)ccc1O (configuration not stated) | 0.6 | nt | nt | 41 | 30 | 0.7
CCOc1ccc(N2CC(=O)Nc3ccccc3NCC2=O)cc1 | 0.9 | -8 | 7 | 12 | 9 | 0.9
c1cc2c(c(NCc3ccncc3)c1)CCCC2 | 0.2 | 12 | 17 | 82* | 97* | 0
COC(=O)c1cccc(S(=O)(=O)N(Cc2ccco2)Cc2cc3ccc(OC)cc3[nH]c2=O)c1 | 0.5 | 15 | 6 | 52* | 19 | 0.8
c1ccc(-c2nnn(C34CC5CC(CC(C5)C3)C4)n2)cc1 | 0.8 | -2 | 0 | 20 | 2 | 1
CCC(C)NC(=O)CSc1nc2ccccc2c(=O)n1Cc1ccc(OC)cc1 (configuration not stated) | 0.9 | -2 | 13 | 12 | 85* | 0.1
CCOc1cc(C2NC(=O)NC(C)=C2C(=O)OCc2ccccc2)ccc1O (configuration not stated) | 0.3 | -2 | 1 | 71* | 59* | 0.4
COC(=O)c1ccc(COc2ccc(C3C4=C(CCCC4=O)Nc4onc(C)c43)cc2)cc1 (configuration not stated) | 0.3 | 3 | 15 | 68* | 17 | 0.8
C=CCNC(=S)NNC(=O)c1cccn(Cc2ccc(Cl)c(Cl)c2)c1=O | 1 | -6 | -4 | 0 | 12 | 0.9
